High-throughput results from PubChem.
KinaseGlo FLuc: blocks Kinase-Glo luciferase, a counter-screen artifact | Potency, µM (series often up to 38.3 µM), without a hit: top-dose activity change, negative = inhibition, most hits filed as inhibitors | Kinase-Glo luciferase, ATP luminescence, 8 min | Q27757 | AID 1379 | 200,000 tested, 0.28% active; active means well fitted inhibition curve with a large enough effect; inconclusive means small, poorly fitted or top-dose-only effect; further: potency means the concentration at half of the fitted maximal effect; nearly all actives have a fitted effect of over 60% in size
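Inhibition of Kinase-Glo luciferase light generation was assessed at 10 uM ATP in pH 7.2 imidazole buffer, with luminescence measured after eight minutes at ambient temperature.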
PNC inhibitor: perinucleolar compartment assembly inhibition; PC3M PTB-GFP, PNC prevalence imaging, 16 h; active compounds read low; 140,000 tested, 3.1% active; activity change (PNC), negative = inhibition, % at 10 µM; AID 2417;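 active means readout at or below -70, meaning at least 70% loss of cells showing the perinucleolar compartment, a nuclear body marking cancer cells; inconclusive means readout between -30 and a set limit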;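 further: plate controls were DMSO wells for no effect and camptothecin positive control wells for full effect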
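Read-out is percentage of cells bearing a perinucleolar compartment, from automated 20x imaging of fixed, Hoechst-stained PC3M PTB-GFP cells. Cells were seeded 4 h, then exposed 16 h to compound (23 nl of library stock) in duplicate plates.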
HPGD inh: blocks human HPGD enzyme activity | P15428 | purified HPGD, NADH fluorescence kinetic, PGE2 substrate | Potency, µM, inactives show top-dose activity change, negative = inhibition, usual class: inhibitors | 150,000 tested, 4.3% active | AID 894; further: potency means the concentration at half of the fitted maximal effect
Target sequence (P15428 whole entry, looked up): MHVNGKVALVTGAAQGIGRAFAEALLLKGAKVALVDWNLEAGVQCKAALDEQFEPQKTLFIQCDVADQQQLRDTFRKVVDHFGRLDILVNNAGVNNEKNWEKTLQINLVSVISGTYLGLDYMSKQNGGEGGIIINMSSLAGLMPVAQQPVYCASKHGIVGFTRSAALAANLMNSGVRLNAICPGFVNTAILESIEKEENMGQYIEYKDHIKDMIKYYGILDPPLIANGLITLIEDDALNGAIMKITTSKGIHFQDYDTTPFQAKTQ
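NADH formation kinetics: reaction with 30 uM PGE2 and 1 mM NAD+ (final), 20 nM enzyme, Tris-HCl pH 8 with Tween 20, after 15 min compound preincubation at room temperature. Fluorescence change, last versus first of five reads.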
ALDH1A1 inh: inhibitors of human aldehyde dehydrogenase 1A1 | Purified ALDH1A1, NADH fluorescence, propionaldehyde substrate | AID 1030 | Potency, µM (top dose mostly 75.3 µM), for inactives: at the highest dose activity, negative = inhibition, hits mostly inhibitors | 220,000 tested, 7.3% active;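 further: potency means the concentration at half of the fitted maximal effect; plate controls were no enzyme wells and a reference inhibitor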
Lamin A splicing: changes lamin A minigene splicing in HeLa cells; HeLa LMNA splicing GFP/RFP minigene ratio, 48 h; Potency, µM (highest dose often 46.1 µM), for the others: top-dose ratio change, negative = inhibition, usual class: inhibitors; 200,000 tested, 0.01% active; active means well fitted inhibition curve with a large enough effect in the signal ratio, with a control signal flat, not every such curve was filed as active; inconclusive means small, poorly fitted or top-dose-only effect, or effect the other way, or a change in a side signal; the % refers to the signal ratio; further: potency means the concentration at half of the fitted maximal effect
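S3 HeLa stable clones carrying a lamin A-EGFP splicing minigene plus DsRed2 were seeded at 600 cells/well in Opti-MEM with 2% FBS, pin-dosed and incubated 48 h at 37°C. Acumen cytometry (488 nm) gave the GFP/RFP total-intensity ratio.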
Active calls of the source: *; ? = inconclusive; . = no result shown; ! = not active in a repeat; [ ] = dose if it differs, or a comment. This is a sample that favours compounds with a hit; in the whole collection about 10% have one here. Unless noted, the call rests on the fitted dose curve; in most records, active means well fitted inhibition curve with a large enough effect (not every such curve was filed as active); inconclusive means small, poorly fitted or top-dose-only effect, or another doubt; inactive means no such curve, though single readings can be large or run the other way. Unless noted, on the % scale 0 is the no-effect control and ±100 the full control effect.

SMILES	KinaseGlo FLuc	PNC inhibitor	HPGD inh	ALDH1A1 inh	Lamin A splicing
CCN1/C(=C2\SC(=S)N(Cc3ccccc3)C2=O)Sc2ccccc21	-0.6%	?	-14.7%	-1.3%	-8.9%
O=C(Cc1ccccc1)Nc1nc(-c2cccc([N+](=O)[O-])c2)cs1	1.1%	-103.4*	-12.4%	4.3%	-13.1%
CO[C@@H]1/C=C\CC(=O)N2CCC[C@@H]2C(=O)OC[C@@H](C)C(=O)OC[C@H]1C	.	.	.	13.1%[13.5 µM]	.
CN(C)c1ccc(/C=N/N=C/c2ccccc2O)cc1	-20.1%	?	-7.2%	12.6µM*	-6.0%
CCc1nnc(NC(=O)Cn2c(=O)oc3ccccc32)s1	7.2%	-8.6	-2.1%	2.9%	10.9%
CCc1ccc(CC(=S)N2CCOCC2)cc1	-2.2%	.	.	-6.1%	.
O=C(O)COc1ccc(/C=C2\SC(=Nc3ccccc3)N(c3ccccc3)C2=O)cc1	0.4%	.	.	17.8µM*	.
COC(=O)C1C(=O)c2c([nH]c(C(=O)OC3CCCCC3)c2C)CC1C (centres undefined)	1.3%	90.1	-7.5%	-1.2%	-12.7%
O=C1C(SCCO)=C(SCCO)C(=O)c2ccccc21	-10.1%	.	2.82µM*!	17.8µM*	?
N#Cc1c(-c2c(Cl)cccc2Cl)noc1/C=C/Nc1ccc(C(=O)O)cc1	-2.2%	.	.	3.55µM*	.
CC(C)CN1CC[C@@]2(CCCN(C(=O)c3cc(C(F)(F)F)cc(C(F)(F)F)c3)C2)C1	-1.6%	.	0.7%	5.1%	.
CC1CCCCN1C(=O)c1cnn2c(C(F)(F)F)cc(-c3ccco3)nc12 (centres undefined)	0.8%	1.5	7.08µM*	-5.0%	7.9%
O=C(O)CP(=O)(O)O	-2.0%	19.8	31.6µM*!	8.5%	?
O=C(NCc1cccnc1)c1cccc(C(F)(F)F)c1	5.4%	-94.1*	-1.1%	6.9%	-3.9%
Cc1ccc(NCc2nnc(SCc3ccc(C#N)cc3)n2Cc2ccco2)c(C)c1	-0.9%	2.1	1.0%	-6.6%	-18.8%
CCCC(C(=O)NCc1ccccc1)N(C(=O)Cn1nnc(-c2cccs2)n1)c1ccc2c(c1)OCCO2 (centres undefined)	6.4%	?	-14.2%	-2.3%	-5.9%
COc1cccc(CNC(=O)CCCN2C(=O)CCn3nc(-c4cccn4C)cc32)c1	.	.	.	.	-11.2%[46 µM]
CNc1ncncc1-c1c(C)noc1C	.	.	.	4.9%	1.9%
O=C(NCc1ccco1)/C(=C\c1ccco1)NC(=O)c1ccc(Br)o1	-1.5%	13.4	?	28.2µM*	-16.8%
CC(c1ccccc1)N1CCN(C(=O)CCl)CC1 (centres undefined)	4.4%	.	.	0.447µM*	.
N#CC1=C2SCN(Cc3ccco3)CN2C(=O)CC1c1cccc2ccccc12 (centres undefined)	-1.7%	2.7	?	?	9.7%
COc1ccc(-n2nnc3c(=O)n(Cc4cccc(C)c4)cnc32)cc1	0.0%	-28.3	15.8µM*	-14.7%	13.4%
Cc1cccc(Nc2nnc(SCC(=O)NC3CCCc4ccccc43)s2)c1C (centres undefined)	-1.6%	20.8	?	-2.8%	?
O=C(Nc1nc(-c2ccccc2)cs1)C1c2ccccc2Oc2ccccc21	2.3%	-16.7	-14.2%	1.78µM*	8.7%
O=C(Cc1cccc(C(F)(F)F)c1)NCc1cccc(Cl)c1	1.7%	?	-26.5%	-1.0%	-4.7%
SMILES	KinaseGlo FLuc	PNC inhibitor	HPGD inh	ALDH1A1 inh	Lamin A splicing
O=c1n(Cc2cc3c(cc2Cl)OCO3)c(=O)n2n1CC[C@H]1/C(=N\OCc3ccccc3)[C@H]3O[C@@H]3[C@@H](O)[C@@H]12	.	.	.	-9.8%[13.5 µM]	.
Cc1ccc(C(=O)COC(=O)c2cccs2)cc1	?	77.5	28.2µM*	-9.7%	-2.6%
CN(C)CCN1C(=O)C(O)=C(C(=O)c2cc3ccccc3o2)C1c1ccc(N(C)C)cc1 (centres undefined)	-0.7%	-119.3*	-11.6%	28.2µM*	-17.1%
Cn1cccc1Cc1nnc(SCC(=O)NC2CCCCC2)n1-c1ccc(F)cc1	3.5%	-14.0	-7.9%	20µM*	2.6%
COC(=O)c1ccc(C(=O)NC(=S)Nc2nc3c(s2)CC(C)CC3)cc1 (centres undefined)	-3.8%	53.7	-13.3%	?	-17.8%
C=C[C@@H](C)[C@](C)(O)c1ccccc1	1.7%	.	-7.7%	-0.2%	.
CC(=O)N1CCCc2cc(S(=O)(=O)N3CCCC(C(=O)Nc4cccc(Cl)c4C)C3)ccc21 (centres undefined)	.	.	.	.	-8.1%[46 µM]
O=C(N/N=C1/C[C@@H](O)[C@@H](O)[C@@H]2[C@@H]3C(=O)N(Cc4ccc5c(c4)OCO5)C(=O)[C@H]3CC[C@@H]12)OCc1ccccc1	.	.	.	7.6%[13.5 µM]	.
